14 molecules from PubChem BioAssay (NCI) can be followed below.

This is part of a sample that, as a whole, favours compounds with a hit. Of some 83,000 tested, about 20% had one in any assay.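 Single-concentration screen, 48 h exposure, 96-well plates. Endpoint: percent growth. Below 10 = active.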 Values without a mark were called inactive. Calls of active or inactive are those of the source.

Test systems include NCI-H23 lung; NCI-H226 lung; NCI-H322M lung; HOP-62 NSCLC; NCI-H460 lung; HOP-92 NSCLC; NCI-H522 lung; A549/ATCC NSCLC; 786-0 renal; COLO 205 colon.
Holding throughout (assay): NCI-60 one-dose screen, 48 h (100 = growth as untreated, 0 = no growth, -100 = all killed)
What all share (conditions): 10 µM unless noted

Turning to `CC(C)N1CCN(c2ccncc2S(=O)(=O)N2CCN(C)CC2)CC1`, the growth in the experiment with NCI-H23 lung was 96.8%; in the experiment with NCI-H226 lung it was 89.7%; with NCI-H322M lung it was 123%; in the experiment on HOP-62 NSCLC it was 106%; in the experiment with NCI-H460 lung, 102%; in the experiment with HOP-92 NSCLC it was 108%. The growth is 92.7% with NCI-H522 lung, 101% in the experiment on A549/ATCC NSCLC, 98.6% with 786-0 renal and 105% with COLO 205 colon.

On to `CCCC(CCC)NCC(O)c1cc(-c2ccc(C(F)(F)F)cc2)nc(C(F)(F)F)c1` (stereo not given), for which the growth with NCI-H23 lung was -59.4% (active); in the experiment on NCI-H226 lung it was -69.5% (active); with NCI-H322M lung, 0.686% (active); in the experiment on HOP-62 NSCLC, -64.8% (active); in the experiment on NCI-H460 lung, -60.1% (active); in the experiment on HOP-92 NSCLC it was -71.5% (active). The growth in the experiment with NCI-H522 lung is -77.5% (active); in the experiment on A549/ATCC NSCLC, -59.6% (active); with 786-0 renal, -61.5% (active); with COLO 205 colon, -83.5% (active).

For the molecule `Cc1cc(C)cc(Nc2cc(C)nc3nc(C(F)(F)F)nn23)c1`, the growth with NCI-H23 lung is 40%; with NCI-H226 lung, 37.8%; in the experiment on NCI-H322M lung, 25%; in the experiment on HOP-62 NSCLC it was 47.8%; in the experiment on NCI-H460 lung, 11%; in the experiment on HOP-92 NSCLC, 69.8%. In addition, the growth was 6.54% (active) in the experiment on NCI-H522 lung, 27.5% in the experiment with A549/ATCC NSCLC, 36.6% with 786-0 renal and 16.7% in the experiment with COLO 205 colon.

Take `COC(=O)/C=C/c1cc(OC(C)=O)c2c(c1)[C@@H](C(=O)OC)[C@H](c1ccc(OC(C)=O)c(OC(C)=O)c1)O2`: the growth with NCI-H23 lung was 20.7%; with NCI-H226 lung, -7.97% (active); in the experiment with NCI-H322M lung it was 60%; with HOP-62 NSCLC, 24%; with NCI-H460 lung, 11.4%; in the experiment on HOP-92 NSCLC, 12.9%. The growth is -25.3% (active) in the experiment on NCI-H522 lung, 20.6% with A549/ATCC NSCLC, 21.5% with 786-0 renal and 47.1% in the experiment on COLO 205 colon.

Consider `O=C(CI)NCCNc1cccc2c(S(=O)(=O)O)cccc12`, for which the growth was 95.1% in the experiment on NCI-H23 lung; 103% with NCI-H226 lung; 98% in the experiment with NCI-H322M lung; 107% in the experiment with HOP-62 NSCLC; 105% with NCI-H460 lung; 102% with HOP-92 NSCLC. The growth is 107% in the experiment with NCI-H522 lung, 110% in the experiment on A549/ATCC NSCLC, 101% in the experiment on 786-0 renal and 105% in the experiment on COLO 205 colon.

`O=C(Nc1cnc(C(F)(F)F)cn1)c1cc(Cl)ccc1O`: the growth is 2.55% (active) in the experiment with NCI-H23 lung; 8.55% (active) with NCI-H226 lung; 7.76% (active) with NCI-H322M lung; -4.96% (active) with HOP-62 NSCLC; 4.18% (active) in the experiment with NCI-H460 lung; -6.58% (active) in the experiment with HOP-92 NSCLC. Further, the growth in the experiment on NCI-H522 lung is -12.6% (active); with A549/ATCC NSCLC, 2.57% (active); with 786-0 renal, 0.361% (active); in the experiment on COLO 205 colon, 14.2%.

As for `CSC(=S)N/N=C(\C)c1ccccn1`, the growth with NCI-H23 lung was 33.6%; in the experiment with NCI-H226 lung it was 5.78% (active); in the experiment on NCI-H322M lung, 8.08% (active); with HOP-62 NSCLC, 21.6%; with NCI-H460 lung it was -18.1% (active); in the experiment on HOP-92 NSCLC, 31.3%. Moreover, the growth in the experiment on NCI-H522 lung was -3.86% (active); with A549/ATCC NSCLC, 10.3%; with 786-0 renal, 16.9%; in the experiment with COLO 205 colon it was 24%.

As for `Nc1nonc1-c1nc2ccccc2n1Cc1ccc(F)cc1`, the growth with NCI-H23 lung was 70.6%; with NCI-H226 lung, 69.3%; in the experiment with NCI-H322M lung it was 69.8%; in the experiment with HOP-62 NSCLC it was 56.7%; with NCI-H460 lung it was 49.3%; with HOP-92 NSCLC, 65%. In addition, the growth with NCI-H522 lung is 4.81% (active); with A549/ATCC NSCLC it was 39.1%; in the experiment on 786-0 renal, 76.4%; with COLO 205 colon it was 42.8%.

On to `C=C(C)C1CCC2(C(=O)O)CCC3(C)C(CCC4C5(C)CCC(O)C(C)(C)C5CCC43C)C12` (stereo not given), for which the growth in the experiment on NCI-H23 lung was -50.3% (active); in the experiment on NCI-H226 lung, 33.2%; with NCI-H322M lung, 6.5% (active); in the experiment with HOP-62 NSCLC, -59.1% (active); in the experiment with NCI-H460 lung, -22.5% (active); with HOP-92 NSCLC, -26.2% (active). The growth in the experiment on NCI-H522 lung was 1.49% (active); with A549/ATCC NSCLC it was -53.5% (active); in the experiment with 786-0 renal, -66.5% (active); with COLO 205 colon, -45.3% (active).

As for `CCCCCCCCCCCCCCCc1cc(O)ccc1[N+](=O)[O-]`, the growth was 79.6% in the experiment with NCI-H23 lung; 96.9% in the experiment with NCI-H226 lung; 100% in the experiment with NCI-H322M lung; 96% in the experiment on HOP-62 NSCLC; 102% in the experiment with NCI-H460 lung; 59.9% with HOP-92 NSCLC. In addition, the growth was 28% with NCI-H522 lung, 96.8% in the experiment with A549/ATCC NSCLC, 97.9% with 786-0 renal and 96% with COLO 205 colon.

For the molecule `CC1=C(O)C(=O)C(c2c(C)cc(C)c(Br)c2C)=C(O)C1=O`, the growth in the experiment with NCI-H23 lung is 40.7%; in the experiment with NCI-H226 lung it was 83.3%; with NCI-H322M lung it was 71.5%; in the experiment with HOP-62 NSCLC it was 69.9%; with NCI-H460 lung it was 35.5%; with HOP-92 NSCLC, 83.7%. Besides, the growth was 66.8% with NCI-H522 lung, 44.1% in the experiment on A549/ATCC NSCLC, 56.8% in the experiment on 786-0 renal and 75.8% with COLO 205 colon.

Take `CN(C)c1ccc(N2Cc3ccccc3OC3=C2C(=O)c2c(O)ccc(O)c2C3=O)cn1`: the growth was -36.7% (active) in the experiment on NCI-H23 lung; 6.21% (active) in the experiment with NCI-H226 lung; -7.76% (active) in the experiment on NCI-H322M lung; -45.8% (active) in the experiment on HOP-62 NSCLC; 1.55% (active) with NCI-H460 lung; -65.2% (active) in the experiment on HOP-92 NSCLC. Further, the growth is -54.2% (active) with NCI-H522 lung, -19.7% (active) with A549/ATCC NSCLC, -88.9% (active) with 786-0 renal and -81.9% (active) in the experiment with COLO 205 colon.

As to `CCCCN(CCCC)CCC(O)c1cc2ccc(C(F)(F)F)cc2c2cc(C(F)(F)F)ccc12` (stereo not given), the growth was 43.1% in the experiment on NCI-H23 lung; 83.1% in the experiment with NCI-H226 lung; 61.3% in the experiment on NCI-H322M lung; 79.1% with HOP-62 NSCLC; 5.31% (active) in the experiment on NCI-H460 lung; -4.55% (active) in the experiment with HOP-92 NSCLC. For the same molecule, the growth in the experiment on NCI-H522 lung is 3.17% (active); in the experiment with A549/ATCC NSCLC, 64.8%; with 786-0 renal, 42.4%; in the experiment on COLO 205 colon, 33.3%.

For the molecule `O=C(CN1CCN(c2ccccc2)CC1)N1CCN(c2nnc(-c3ccc(Cl)cc3)c(-c3ccc(Cl)cc3)n2)CC1`, the growth was 82.3% in the experiment with NCI-H23 lung; 68% with NCI-H226 lung; 89.9% in the experiment on NCI-H322M lung; 66% in the experiment with HOP-62 NSCLC; 47.9% with NCI-H460 lung; 71.3% in the experiment with HOP-92 NSCLC. For the same molecule, the growth with NCI-H522 lung is 59.7%; with A549/ATCC NSCLC, 54.8%; in the experiment on 786-0 renal, 40.1%; with COLO 205 colon, 51%.
